Data on 6 compounds can be found in the supplement of paper PMC7411054.

The structures appear in SMILES notation.

What all share (conditions): treatment time: 24 h
Experiment [1] relates to A549-ACTB-RAB5A. Put plainly: lowest phenotypically active concentration; higher = less potent. The essentials:
(§1)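 Two criteria together defined phenotypic activity: deviation and reproducibility. Deviation meant ≥3 of 4 wells beyond the 95th percentile of Euclidean distances in solvent control wells, and reproducibility meant a median replicate Pearson correlation above the 95th percentile of non-replicates. Wells had been treated for 24 h at 0.3, 1, 3 or 9 µM in fifteen gene-edited A549, HepG2 and WPMY1 reporter lines before live imaging.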

Experiment [2] has as its system A549-CANX-COX4. The description is as above. The essentials:
as §1

The subject of experiment [3] is A549-GM130-SQSTM1. The experiment is described as above. In outline:
as §1

Experiment [4] concerns HepG2-TUBA1B-RELA. Described as above. In outline:
as §1

Experiment [5] relates to A549-ACTB-RAB5A. Nature of the experiment: phenotypically active (imaging signature differs from DMSO and reproducible) at any of 0.3-9 uM (binary (1 = active, 0 = inactive)); higher = active. In outline: as §1
Experiment [6] deals with A549-CANX-COX4. The description is as above. The essentials: as §1
The test system of experiment [7] is A549-GM130-SQSTM1. The experiment is described as above. The essentials:
as §1

In another experiment the test system is A549-TP53BP1-CLTA. The description is as above. The essentials:
as §1

In the next experiment the test system is A549-TUBA1B-RELA. The description is as above. The essentials: as §1
The subject of the next experiment is HepG2-ACTB-RAB5A. Described as above. In outline:
as §1

In another experiment the test system is HepG2-CANX-COX4. The experiment is described as above. The essentials:
as §1

The subject of a further experiment is HepG2-GM130-SQSTM1. Described as above. In outline: as §1
Experiment [8] relates to HepG2-TP53BP1-CLTA. The description is as above. The essentials:
as §1

For experiment [9], the system named is HepG2-TUBA1B-RELA. The description is as above. The essentials:
as §1

In the next experiment the test system is WPMY1-ACTB-RAB5A. The description is as above. In outline: as §1
The subject of the next experiment is WPMY1-CANX-COX4. Described as above. The essentials: as §1
A further experiment has as its system WPMY1-GM130-SQSTM1. The description is as above. In outline: as §1
Another experiment has as its system WPMY1-TP53BP1-CLTA. The description is as above. The essentials: as §1
In the next experiment the test system is WPMY1-TUBA1B-RELA. The experiment is described as above. In outline:
as §1

The subject of experiment [10] is HepG2-TP53BP1-CLTA. Nature of the experiment: lowest phenotypically active concentration; higher = less potent. The essentials:
as §1

As to `COc1cc(O)cc(O)c1C(=O)/C=C/c1ccccc1` [Cardamonin], the “lowest phenotypically active concentration” value in the experiment with A549-ACTB-RAB5A [1], with A549-CANX-COX4 [2], in the experiment on A549-GM130-SQSTM1 [3] and in the experiment on HepG2-TUBA1B-RELA [4] was 9 µM throughout. For the same compound, the phenotypically active with A549-ACTB-RAB5A [5], with A549-CANX-COX4 [6], with A549-GM130-SQSTM1 [7], in the experiment with A549-TP53BP1-CLTA, with A549-TUBA1B-RELA and with HepG2-ACTB-RAB5A was 1 (active) throughout. In addition, the phenotypically active with HepG2-CANX-COX4 was 1 (active); in the experiment with HepG2-GM130-SQSTM1, 1 (active); in the experiment on HepG2-TP53BP1-CLTA [8], 0 (inactive); in the experiment on HepG2-TUBA1B-RELA [9], 1 (active); in the experiment with WPMY1-ACTB-RAB5A, 1 (active); in the experiment on WPMY1-CANX-COX4 it was 1 (active). Moreover, the phenotypically active with WPMY1-GM130-SQSTM1, in the experiment on WPMY1-TP53BP1-CLTA and with WPMY1-TUBA1B-RELA was 1 (active) throughout.
Regarding `COc1cc2c(cc1O)CC[C@@H]1[C@@H]2CC[C@]2(C)[C@@H](O)CC[C@@H]12` [2-methoxyestradiol], the “lowest phenotypically active concentration” value was found to be 1 µM in the experiment on A549-ACTB-RAB5A [1]; 1 µM in the experiment on A549-CANX-COX4 [2]; 1 µM with A549-GM130-SQSTM1 [3]; 3 µM in the experiment on HepG2-TP53BP1-CLTA [10]; 3 µM in the experiment on HepG2-TUBA1B-RELA [4]. Also, the phenotypically active with A549-ACTB-RAB5A [5], with A549-CANX-COX4 [6], with A549-GM130-SQSTM1 [7], with A549-TP53BP1-CLTA, in the experiment on A549-TUBA1B-RELA and in the experiment on HepG2-ACTB-RAB5A was 1 (active) in each case. Further, the phenotypically active in the experiment with HepG2-CANX-COX4, in the experiment with HepG2-GM130-SQSTM1, in the experiment with HepG2-TP53BP1-CLTA [8], in the experiment with HepG2-TUBA1B-RELA [9], in the experiment on WPMY1-ACTB-RAB5A and in the experiment with WPMY1-CANX-COX4 was 1 (active) throughout. In addition, the phenotypically active was 0 (inactive) in the experiment on WPMY1-GM130-SQSTM1, 1 (active) in the experiment on WPMY1-TP53BP1-CLTA and 1 (active) in the experiment with WPMY1-TUBA1B-RELA.
Consider `C=CC(=O)Nc1cccc(Nc2nc(Nc3ccc(Oc4ccnc(C(=O)NC)c4)cc3)ncc2F)c1`, for which the “lowest phenotypically active concentration” value in the experiment with A549-ACTB-RAB5A [1], in the experiment on A549-CANX-COX4 [2], in the experiment with A549-GM130-SQSTM1 [3], in the experiment on HepG2-TP53BP1-CLTA [10] and in the experiment on HepG2-TUBA1B-RELA [4] was 9 µM each time. The phenotypically active with A549-ACTB-RAB5A [5], with A549-CANX-COX4 [6], in the experiment on A549-GM130-SQSTM1 [7], in the experiment with A549-TP53BP1-CLTA, in the experiment on A549-TUBA1B-RELA and with HepG2-ACTB-RAB5A was 1 (active) each time. Moreover, the phenotypically active with HepG2-CANX-COX4 was 0 (inactive); with HepG2-GM130-SQSTM1 it was 1 (active); with HepG2-TP53BP1-CLTA [8] it was 1 (active); in the experiment on HepG2-TUBA1B-RELA [9], 1 (active); in the experiment with WPMY1-ACTB-RAB5A, 1 (active); with WPMY1-CANX-COX4, 1 (active). Also, the results for the phenotypically active in the experiment on WPMY1-GM130-SQSTM1, with WPMY1-TP53BP1-CLTA and in the experiment on WPMY1-TUBA1B-RELA were 1 (active), 0 (inactive) and 0 (inactive), respectively.
With `O=C(NOC[C@H](O)CO)c1ccc(F)c(F)c1Nc1ccc(I)cc1F`, the “lowest phenotypically active concentration” value with A549-ACTB-RAB5A [1] was at most 0.3 µM; in the experiment with A549-CANX-COX4 [2], 1 µM; in the experiment with A549-GM130-SQSTM1 [3] it was at most 0.3 µM; with HepG2-TP53BP1-CLTA [10], at most 0.3 µM; in the experiment on HepG2-TUBA1B-RELA [4], at most 0.3 µM. The phenotypically active in the experiment with A549-ACTB-RAB5A [5], with A549-CANX-COX4 [6], in the experiment on A549-GM130-SQSTM1 [7], in the experiment with A549-TP53BP1-CLTA, in the experiment with A549-TUBA1B-RELA and in the experiment on HepG2-ACTB-RAB5A was 1 (active) throughout. Further, the phenotypically active with HepG2-CANX-COX4 was 1 (active); in the experiment on HepG2-GM130-SQSTM1, 1 (active); with HepG2-TP53BP1-CLTA [8] it was 1 (active); with HepG2-TUBA1B-RELA [9], 1 (active); in the experiment with WPMY1-ACTB-RAB5A, 1 (active); in the experiment on WPMY1-CANX-COX4, 0 (inactive). Also, the figures for the phenotypically active in the experiment with WPMY1-GM130-SQSTM1, in the experiment on WPMY1-TP53BP1-CLTA and with WPMY1-TUBA1B-RELA were 1 (active), 1 (active) and 0 (inactive), respectively.
For the compound `Cc1ccc(Nc2nccc(N(C)c3ccc4c(C)n(C)nc4c3)n2)cc1S(N)(=O)=O` [pazopanib], the “lowest phenotypically active concentration” value in the experiment with A549-ACTB-RAB5A [1] came to 1 µM; in the experiment on A549-CANX-COX4 [2], 3 µM; in the experiment with A549-GM130-SQSTM1 [3] it was 3 µM; in the experiment on HepG2-TP53BP1-CLTA [10] it was 9 µM. Further, the phenotypically active was 1 (active) in the experiment with A549-ACTB-RAB5A [5]; 1 (active) in the experiment on A549-CANX-COX4 [6]; 1 (active) in the experiment on A549-GM130-SQSTM1 [7]; 1 (active) in the experiment with A549-TP53BP1-CLTA; 1 (active) with A549-TUBA1B-RELA; 0 (inactive) in the experiment with HepG2-ACTB-RAB5A. For the same compound, the phenotypically active with HepG2-CANX-COX4 was 1 (active); in the experiment with HepG2-GM130-SQSTM1 it was 1 (active); in the experiment on HepG2-TP53BP1-CLTA [8], 1 (active); in the experiment with HepG2-TUBA1B-RELA [9], 0 (inactive); with WPMY1-ACTB-RAB5A it was 1 (active); in the experiment with WPMY1-CANX-COX4, 1 (active). The values for the phenotypically active in the experiment on WPMY1-GM130-SQSTM1, with WPMY1-TP53BP1-CLTA and with WPMY1-TUBA1B-RELA were 0 (inactive), 0 (inactive) and 1 (active), respectively.
Turning to `Cc1cc2c(F)c(Oc3ncnn4cc(OC[C@@H](C)O)c(C)c34)ccc2[nH]1` [brivanib], the “lowest phenotypically active concentration” value with A549-ACTB-RAB5A [1], in the experiment on A549-CANX-COX4 [2], with A549-GM130-SQSTM1 [3], in the experiment with HepG2-TP53BP1-CLTA [10] and in the experiment with HepG2-TUBA1B-RELA [4] was 9 µM throughout. In addition, the phenotypically active in the experiment with A549-ACTB-RAB5A [5], in the experiment on A549-CANX-COX4 [6], with A549-GM130-SQSTM1 [7], in the experiment with A549-TP53BP1-CLTA, with A549-TUBA1B-RELA and in the experiment with HepG2-ACTB-RAB5A was 1 (active) each time. In addition, the phenotypically active in the experiment on HepG2-CANX-COX4, in the experiment with HepG2-GM130-SQSTM1, in the experiment on HepG2-TP53BP1-CLTA [8], in the experiment on HepG2-TUBA1B-RELA [9], with WPMY1-ACTB-RAB5A and in the experiment on WPMY1-CANX-COX4 was 1 (active) in each case. Further, the phenotypically active with WPMY1-GM130-SQSTM1 is 0 (inactive); in the experiment with WPMY1-TP53BP1-CLTA it was 1 (active); in the experiment on WPMY1-TUBA1B-RELA, 1 (active).
